Measured values: PubChem BioAssay
The source made the active and inactive calls. Unless noted, how the calls were made is not given here.

System: not listed separately
Assay: human hepatoma cell viability loss – ATP luminescence, cytotoxicity control for P. falciparum antimalarial project, primary screen (AID 2303;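 active means inhibition above 50%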;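 further: 0% = DMSO wells and 100% = digitonin-killed cells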)
Conditions: HepG2 viability, 24-48 h, at 10 µM, stronger effect = higher value

SMILES | inhibition
COc1cc(CNC[C@@H](O)[C@H](Cc2ccccc2)NC(=O)c2cc(C3CCCC3)cc(N3CCCS3(=O)=O)c2)cc(OC)c1 | 31% (inactive)
Cc1ccccc1Nc1nc(Nc2ccccc2)c2ccccc2n1 | 19% (inactive)
CCCc1cn2c3c(cc(C(=O)N[C@@H](Cc4ccccc4)[C@H](O)CNC4CCOCC4)cc13)N(C)S(=O)(=O)CC2 | 1% (inactive)
COc1ccc(CNC(=O)NC2CCN(c3ccnc(Nc4ccc(F)cc4)n3)CC2)cc1 | 16% (inactive)
CC(C)COc1ccc(Cl)cc1Cc1ccc(-c2nc3ccc(C(F)(F)F)cc3[nH]2)o1 | 14% (inactive)
O=C(/C=C/c1c[nH]c2ccccc12)NCCCCCN1CCC(c2c[nH]c3ccccc23)CC1 | 20% (inactive)
Cc1noc(C)c1-c1ccc2c(Nc3ccccc3C(C)(C)C)c(C(=O)NCc3ccc(C(F)(F)F)cc3)cnc2c1 | 30% (inactive)
CN(C)C(=O)O[C@@H]1CN[C@H](C#Cc2cc3ncnc(Nc4ccc5c(cnn5Cc5cccc(F)c5)c4)c3s2)C1 | 0% (inactive)
CCOC(=O)c1cc(C(=O)NCCCCN2CCC(c3ccc(CC)cc3OCC)CC2)ccc1-c1ccc(C(F)(F)F)cc1 | 74% (active)
Cc1cc(Nc2ccnc(-c3ccc(Cl)cc3)n2)ccn1 | 6% (inactive)
Cc1ccc(Nc2nc(N)c3ccccc3n2)cc1 | 9% (inactive)
O=C(N[C@H]1CCN(Cc2ccc(OCCN3CCCC3)c(Cl)c2)C1)c1ccc(Cl)c(Cl)c1 | 68% (active)
CC(Cc1ccc(NC(=O)COc2ccc(CC(C)NCCc3cccc(Cl)c3)cc2)cc1)NCCc1cccc(Cl)c1 (stereo unspecified) | 100% (active)
O=C(Nc1ccc(-c2ccc(-c3nc4ccccc4[nH]3)s2)cc1)c1ccncc1 | 21% (inactive)
Cc1nc2nc(N)nc(N)c2c(C)c1Cc1cccc(C(N)=O)c1 | 59% (active)
COc1ccc(-c2ccc(NC(=O)c3ccc(Cl)cc3)cc2)cc1CN1CCNCC1 | 14% (inactive)
Oc1ccc(Nc2nc(NCc3ccccc3)c3ccccc3n2)cc1 | 33% (inactive)
COc1cc(F)c2ncc(Cl)c(CCN3CCC(NCc4ccc5c(c4)NC(=O)CO5)CC3)c2c1 | 32% (inactive)
FC(F)(F)c1ccc2nc(-c3cccc(-c4cccc(CNCC5CCCO5)c4)c3)[nH]c2c1 (stereo unspecified) | 23% (inactive)
OCCN1CCN(Cc2ccc(-c3cccc(-c4nc5ccc(C(F)(F)F)cc5[nH]4)c3)cc2)CC1 | 29% (inactive)
Clc1cnc2ccc3c(c2c1CCN1CCC(NCc2cc4c(cn2)OCCO4)CC1)OCCO3 | 3% (inactive)
CC(CCc1ccccc1)NCC(O)c1cccc([N+](=O)[O-])c1 (stereo unspecified) | -2% (inactive)
CC(CN(C)C)C(=O)Nc1cccc(-c2cccc(-c3nc4ccc(F)cc4[nH]3)c2)c1 (stereo unspecified) | 29% (inactive)
CC(=O)Nc1cccc(C(=O)Nc2cccc(-c3ccc(-c4nc5ccc(F)cc5[nH]4)s3)c2)c1 | 88% (active)
COc1ccc(Nc2nccc(N3CCC(NC(=O)C(C)c4ccc(Cl)cc4)CC3)n2)cc1 (stereo unspecified) | 18% (inactive)
c1ccc(Oc2ccc(Nc3ccnc4cc(-c5cccc(CN6CCOCC6)c5)ccc34)cc2)cc1 | 14% (inactive)

Target: L-lactate dehydrogenase (Plasmodium falciparum (isolate CDC / Honduras)) (UniProt Q27743)
Assay: PfLDH activity inhibition – cell lysate, 3D7 strain, counter-screen for P. falciparum growth inhibition project (AID 2304);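 further: 0% = vehicle and 100% = reference inhibitor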
Conditions: P. falciparum 3D7 crude extract, LDH APAD/NBT absorbance; at 2 µM; stronger effect = higher value

Chain of L-lactate dehydrogenase (Plasmodium falciparum (isolate CDC / Honduras)) (Q27743 whole entry, looked up): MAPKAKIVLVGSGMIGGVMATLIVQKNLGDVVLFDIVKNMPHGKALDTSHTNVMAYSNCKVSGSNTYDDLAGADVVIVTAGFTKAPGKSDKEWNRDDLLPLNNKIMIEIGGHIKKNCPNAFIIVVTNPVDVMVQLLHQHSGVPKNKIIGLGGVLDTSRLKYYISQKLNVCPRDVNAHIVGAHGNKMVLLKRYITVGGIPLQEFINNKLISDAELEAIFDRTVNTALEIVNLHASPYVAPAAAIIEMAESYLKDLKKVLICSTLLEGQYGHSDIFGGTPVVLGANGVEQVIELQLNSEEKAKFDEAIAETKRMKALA

SMILES | inhibition
COc1ccc(C(=O)NC2CCN(c3ccnc4cc(Cl)ccc34)C2)cc1 (stereo unspecified) | 2% (inactive)
CC(C)(C)NCc1cc(Nc2ccnc3cc(Cl)ccc23)ccc1F | 6% (inactive)
O=C(NC1CCC(CCN2Cc3ccc(Br)cc3C2)CC1)c1cccc(-c2cccnc2)c1 (stereo unspecified) | 5% (inactive)
CC(C)Nc1nc(NCCc2cnc[nH]2)nc(NCc2ccc(Cl)c(Cl)c2)n1 | 7% (inactive)
N#Cc1ccc(N(CCNS(=O)(=O)c2cc(Br)c(Cl)s2)Cc2ccccc2C(F)(F)F)cc1C(F)(F)F | -1% (inactive)
COCCCNc1sc(S(=O)(=O)c2ccccc2)nc1S(=O)(=O)c1ccc(C)cc1 | -1% (inactive)
O=C(/C=C/c1ccc(Cl)cc1)NCCCCCN1CCC(C(=O)Nc2ccc(Cl)cc2)CC1 | 8% (inactive)
O=C(NCCCNc1nc2ccccc2[nH]1)c1cccc(OC(F)(F)F)c1 | -2% (inactive)
NC(=O)c1cccc(CNCc2ccc(-c3cccc(-c4nc5ccccc5[nH]4)c3)cc2)c1 | 3% (inactive)
C[C@@H]1CN(c2ncc(-c3ccc(CNC4Cc5ccccc5C4)cc3)cn2)C[C@H](C)N1 | -10% (inactive)
Oc1ccc(-c2ccccc2)cc1CN1CCCCCC1 | 2% (inactive)
Cc1cccc(Cn2c(C(N)=O)nn(-c3ccc([N+](=O)[O-])cc3C#N)c2=S)c1 | 2% (inactive)
O=C(Nc1ccncc1)c1cc(C(=O)Nc2ccncc2)cc([N+](=O)[O-])c1 | -3% (inactive)
CC(C)(C)C(Cn1ccnc1)NCc1cn[nH]c1-c1ccc(-c2ccccc2)cc1 (stereo unspecified) | -2% (inactive)
COc1cc(CNC[C@@H](O)[C@H](Cc2ccccc2)NC(=O)c2cc(C3CCCC3)cc(N3CCCS3(=O)=O)c2)cc(OC)c1 | 2% (inactive)
Cc1ccccc1Nc1nc(Nc2ccccc2)c2ccccc2n1 | -8% (inactive)
CCCc1cn2c3c(cc(C(=O)N[C@@H](Cc4ccccc4)[C@H](O)CNC4CCOCC4)cc13)N(C)S(=O)(=O)CC2 | 3% (inactive)
COc1ccc(CNC(=O)NC2CCN(c3ccnc(Nc4ccc(F)cc4)n3)CC2)cc1 | -6% (inactive)
CC(C)COc1ccc(Cl)cc1Cc1ccc(-c2nc3ccc(C(F)(F)F)cc3[nH]2)o1 | 5% (inactive)
O=C(/C=C/c1c[nH]c2ccccc12)NCCCCCN1CCC(c2c[nH]c3ccccc23)CC1 | 5% (inactive)

SMILES | inhibition
Cc1noc(C)c1-c1ccc2c(Nc3ccccc3C(C)(C)C)c(C(=O)NCc3ccc(C(F)(F)F)cc3)cnc2c1 | 0% (inactive)
CN(C)C(=O)O[C@@H]1CN[C@H](C#Cc2cc3ncnc(Nc4ccc5c(cnn5Cc5cccc(F)c5)c4)c3s2)C1 | 7% (inactive)
CCOC(=O)c1cc(C(=O)NCCCCN2CCC(c3ccc(CC)cc3OCC)CC2)ccc1-c1ccc(C(F)(F)F)cc1 | -1% (inactive)
Cc1cc(Nc2ccnc(-c3ccc(Cl)cc3)n2)ccn1 | -4% (inactive)
Cc1ccc(Nc2nc(N)c3ccccc3n2)cc1 | 8% (inactive)
O=C(N[C@H]1CCN(Cc2ccc(OCCN3CCCC3)c(Cl)c2)C1)c1ccc(Cl)c(Cl)c1 | -1% (inactive)
CC(Cc1ccc(NC(=O)COc2ccc(CC(C)NCCc3cccc(Cl)c3)cc2)cc1)NCCc1cccc(Cl)c1 (stereo unspecified) | 4% (inactive)
O=C(Nc1ccc(-c2ccc(-c3nc4ccccc4[nH]3)s2)cc1)c1ccncc1 | -5% (inactive)
Cc1nc2nc(N)nc(N)c2c(C)c1Cc1cccc(C(N)=O)c1 | 5% (inactive)
COc1ccc(-c2ccc(NC(=O)c3ccc(Cl)cc3)cc2)cc1CN1CCNCC1 | 5% (inactive)
Oc1ccc(Nc2nc(NCc3ccccc3)c3ccccc3n2)cc1 | 3% (inactive)
COc1cc(F)c2ncc(Cl)c(CCN3CCC(NCc4ccc5c(c4)NC(=O)CO5)CC3)c2c1 | -2% (inactive)
FC(F)(F)c1ccc2nc(-c3cccc(-c4cccc(CNCC5CCCO5)c4)c3)[nH]c2c1 (stereo unspecified) | -2% (inactive)
OCCN1CCN(Cc2ccc(-c3cccc(-c4nc5ccc(C(F)(F)F)cc5[nH]4)c3)cc2)CC1 | 0% (inactive)
Clc1cnc2ccc3c(c2c1CCN1CCC(NCc2cc4c(cn2)OCCO4)CC1)OCCO3 | -2% (inactive)
CC(CCc1ccccc1)NCC(O)c1cccc([N+](=O)[O-])c1 (stereo unspecified) | 1% (inactive)
CC(CN(C)C)C(=O)Nc1cccc(-c2cccc(-c3nc4ccc(F)cc4[nH]3)c2)c1 (stereo unspecified) | 5% (inactive)
CC(=O)Nc1cccc(C(=O)Nc2cccc(-c3ccc(-c4nc5ccc(F)cc5[nH]4)s3)c2)c1 | -1% (inactive)
COc1ccc(Nc2nccc(N3CCC(NC(=O)C(C)c4ccc(Cl)cc4)CC3)n2)cc1 (stereo unspecified) | -2% (inactive)
c1ccc(Oc2ccc(Nc3ccnc4cc(-c5cccc(CN6CCOCC6)c5)ccc34)cc2)cc1 | -1% (inactive)
